Assay results from PubChem BioAssay (Tox21).
“And” between values parts separate entries of the source, which are not always exact repeats. Identical values can stand only once. Inconclusive results are not listed. A call without a number means that no potency is given here. The source made the active and inactive calls. Calls follow the shape of the full dose curve.

What was measured:
[1] = biological target: Acetylcholinesterase (Homo sapiens) (UniProt P22303); experiment: Acetylcholinesterase (AChE) small molecule antagonists: colormetric cell-based qHTS assay (AID 1347395); also: nearly all actives have a fitted effect of over 30% in size
Outline: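 Homogeneous whole-cell format. SH-SY5Y cells seeded overnight, dosed with compound (30 min, 37 C, 5% CO2), then given DTNB/acetylthiocholine cocktail for 90 min at 37 C; colorimetric signal.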

[2] = biological target: Acetylcholinesterase (Homo sapiens) (UniProt P22303); experiment: Acetylcholinesterase (AChE) small molecule antagonists: enzyme-based qHTS assay (AID 1347397); conditions: Potency: AChE enzyme activity inhibition; outcome: AChE enzyme activity inhibition; also: nearly all actives have a fitted effect of over 55% in size; also: potency is read from the fitted curve at half-maximal effect
Outline: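 Compound or DMSO vehicle was pin-transferred onto recombinant human AChE (50 mU/mL as dispensed) and left 30 min at room temperature. Acetylthiocholine with DTNB then started the reaction, read colorimetrically 10 min later.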

[3] = biological target: Acetylcholinesterase (Homo sapiens) (UniProt P22303); experiment: Acetylcholinesterase (AChE) small molecule antagonists: fluorescence cell-based qHTS assay (AID 1347398); conditions: Potency: AChE activity; outcome: AChE activity; also: nearly all actives have a fitted effect of over 50% in size
Outline: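 Using neuroblastoma SH-SY5Y cells as the enzyme source, test chemicals are preincubated 30 min at 37 C; AChE-driven acetylthiocholine cleavage is then quantified by thiocholine-dependent Thiolite Green fluorescence after 40 min at room temperature.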

[4] = biological target: Acetylcholinesterase (Homo sapiens) (UniProt P22303); experiment: Acetylcholinesterase (AChE) small molecule antagonists: enzyme-based qHTS assay with human liver microsomes (AID 1347399); conditions: Potency: qHTS inhibition; outcome: qHTS inhibition; also: nearly all actives have a fitted effect of over 60% in size
Outline: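 Recombinant human AChE (50 mU/mL in the enzyme mix) and human liver microsomes (0.25 mg/mL final) were preincubated with compound and NADPH (0.25 mg/mL final) for 30 min at 37 C. Acetylthiocholine/DTNB was then added; thiocholine was read colorimetrically after 10 min at room temperature.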

Chain of Acetylcholinesterase (Homo sapiens) (P22303 whole entry, looked up): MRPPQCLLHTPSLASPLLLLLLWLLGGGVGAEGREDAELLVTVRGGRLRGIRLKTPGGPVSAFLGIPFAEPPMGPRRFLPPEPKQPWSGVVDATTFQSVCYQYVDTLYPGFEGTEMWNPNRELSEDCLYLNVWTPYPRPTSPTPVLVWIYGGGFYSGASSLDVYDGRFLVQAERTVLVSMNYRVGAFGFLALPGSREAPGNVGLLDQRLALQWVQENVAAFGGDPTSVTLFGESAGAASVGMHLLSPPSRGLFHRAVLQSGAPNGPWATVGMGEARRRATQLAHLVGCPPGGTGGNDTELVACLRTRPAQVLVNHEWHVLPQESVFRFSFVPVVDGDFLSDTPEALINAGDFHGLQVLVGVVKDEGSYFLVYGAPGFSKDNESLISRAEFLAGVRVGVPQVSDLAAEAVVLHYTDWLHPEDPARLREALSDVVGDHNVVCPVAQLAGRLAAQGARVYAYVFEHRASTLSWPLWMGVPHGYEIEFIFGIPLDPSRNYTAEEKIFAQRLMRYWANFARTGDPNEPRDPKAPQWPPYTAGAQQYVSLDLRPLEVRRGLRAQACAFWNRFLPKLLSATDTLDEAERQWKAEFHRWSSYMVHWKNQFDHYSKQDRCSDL

| Compound | Potency [1] | Potency [2] | Potency [3] | Potency [4] | outcome [1] | outcome [2] | outcome [3] | outcome [4] |
| --- | --- | --- | --- | --- | --- | --- | --- | --- |
| CCCCCCC(=O)c1ccccc1 | inactive | inactive | inactive | inactive | – | – | – | – |
| CCCCCCCCCCCCOC(=O)c1cc(O)c(O)c(O)c1 | inactive | 35.4 µM (active) and 39.9 µM (active) | inactive | inactive | – | – | – | – |
| CCC(C)CO (stereo not given) | inactive | inactive | inactive | inactive | – | – | – | – |
| O=C(O)c1ccccc1NCCc1ccccc1 | inactive | inactive | inactive | inactive | – | – | – | – |
| CCC(C)(C)C | inactive | inactive | inactive | inactive | – | – | – | – |
| CCCCC(=O)N(C)C | inactive | inactive | inactive | inactive | – | – | – | – |
| CCOC(N)=O | inactive | inactive | inactive | inactive | – | – | – | – |
| OCCOc1cccc(OCCO)c1 | inactive | inactive | inactive | inactive | – | – | – | – |
| O=S(=O)(Cl)c1c(Cl)cccc1Cl | inactive | inactive | inactive | inactive | – | – | – | – |
| CCCCCOc1ccc(C2SC(=O)NC2=O)cc1OCC (stereo not given) | inactive | inactive | inactive | inactive | – | – | – | – |
| C[C@@H](CN1CC(=O)NC(=O)C1)N1CC(=O)NC(=O)C1 | inactive | inactive | inactive | inactive | – | – | – | – |
| NC(CO)(CO)CO | – | – | – | – | inactive | inactive | inactive | inactive |
| O=[N+]([O-])c1cc[n+]([O-])cc1 | inactive | inactive | inactive | inactive | – | – | – | – |
| CCOC(=O)c1c(C)n(C)c2ccc(O)cc12 | inactive | inactive | inactive | inactive | – | – | – | – |
| CCCCC(=O)O[C@]1(C(=O)CO)CC[C@H]2[C@@H]3CCC4=CC(=O)CC[C@]4(C)[C@H]3[C@@H](O)C[C@@]21C | inactive | inactive | inactive | inactive | – | – | – | – |
| C[C@H]1C[C@H]2[C@@H]3CCC4=CC(=O)C=C[C@]4(C)[C@@]3(Cl)[C@@H](O)C[C@]2(C)[C@@]1(O)C(=O)CO | inactive | inactive | inactive | inactive | – | – | – | – |
| Nc1ccc(S(=O)(=O)Nc2ccccn2)cc1 | inactive | inactive | inactive | inactive | – | – | – | – |
| O=C(O)Cc1ccc(Cl)cc1Cl | inactive | inactive | inactive | inactive | – | – | – | – |
| O=S(=O)(O)CCO | inactive | inactive | inactive | inactive | – | – | – | – |
| CC(=O)c1ccc(O)cc1 | inactive | inactive | inactive | inactive | – | – | – | – |
| Cc1cc(C)c(C)c(O)c1 | inactive | inactive | inactive | inactive | – | – | – | – |
| O=c1[nH]cnc2nc[nH]c12 | inactive | inactive | inactive | inactive | – | – | – | – |
| Cn1ccnc1 | inactive | inactive | inactive | inactive | – | – | – | – |
| COc1ccc(C(=O)/C(Br)=C\C(=O)O)cc1 | inactive | inactive | inactive | inactive | – | – | – | – |
| C=CC(C)(CCC=C(C)C)OC(C)=O (stereo not given) | inactive | inactive | inactive | inactive | – | – | – | – |
| NC(N)=NS(=O)(=O)c1ccc(N)cc1 | inactive | inactive | inactive | inactive | – | – | – | – |
| CC(=O)Nc1ccc(C)cc1C | inactive | inactive | inactive | inactive | – | – | – | – |
| CC(C)=CCC[C@](C)(O)[C@@H]1CC=C(C)CC1 | inactive | inactive | inactive | inactive | – | – | – | – |
| COC1=C(OC)C(=O)C(CCCCCCCCCCO)=C(C)C1=O | inactive | inactive | inactive | inactive | – | – | – | – |
| CCOC(=O)CC(CC(=O)OCC)(OC(C)=O)C(=O)OCC | inactive | inactive | inactive | inactive | – | – | – | – |
